Source: the supplement of paper PMC13172266
Structures can show the parent of a compound that is named as a salt.

Legend:
Assay in all cases: cell proliferation relative to vehicle (% of vehicle); higher = less growth inhibition
Conditions in all cases: 72 h
[1] = system: U2932 TK216-resistant clone 2
Summary of the method: (§1)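 A library of 348 targeted inhibitors was screened against the ABC-DLBCL cell line U2932, using parental cells and two clones made resistant to an ETS-targeting agent through repeated exposure over almost a year. The cells were cultured at 37°C and 5% CO2 in medium containing 10% FBS and treated at 500 nM or 50 nM for 72 h, after which MTT was added for 4 h, stopped with 25% SDS, and absorbance was read on a Cytation 3. Proliferation is given as the percentage of proliferating cells relative to the vehicle, DMSO.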

[2] = system: U2932 TK216-resistant clone 3
Summary of the method: as §1

U2932 parental = system: U2932 parental
Summary of the method: as §1

| Compound | cell proliferation ([1]; 50 nM) | cell proliferation ([1]; 500 nM) | cell proliferation ([2]; 50 nM) | cell proliferation ([2]; 500 nM) | cell proliferation (U2932 parental; 50 nM) | cell proliferation (U2932 parental; 500 nM) |
| --- | --- | --- | --- | --- | --- | --- |
| O=P1(NCCCl)OCCCN1CCCl (centres undefined) [Ifosfamide] | 108 | 107 | 102 | 103 | 103 | 93.4 |
| O=C(O)CCCc1ccc(N(CCCl)CCCl)cc1 [Chloroambucil] | 101 | 99.4 | 98.4 | 101 | 99.7 | 98.7 |
| CC(O)(CS(=O)(=O)c1ccc(F)cc1)C(=O)Nc1ccc(C#N)c(C(F)(F)F)c1 (centres undefined) [Bicalutamide] | 109 | 104 | 103 | 97.8 | 102 | 96.5 |
| COc1cc2c(cc1OC)C1CC(=O)C(CC(C)C)CN1CC2 (centres undefined) [Tetrabenazine (Xenazine)] | 101 | 96.2 | 106 | 107 | 103 | 93.2 |
| CC1=C(O)C(=O)C=C2C1=CC=C1[C@@]2(C)CC[C@@]2(C)[C@@H]3C[C@](C)(C(=O)O)CC[C@]3(C)CC[C@]12C [Celastrol] | 77.9 | 18.8 | 85 | 27.8 | 80.6 | 24.1 |
| Cc1sc2c(c1C)C(c1ccc(Cl)cc1)=N[C@@H](CC(=O)OC(C)(C)C)c1nnc(C)n1-2 | 91 | 58.9 | 77.2 | 57.4 | 92.1 | 55.1 |
| Cn1cc(C2=C(c3cn(C4CCN(Cc5ccccn5)CC4)c4ccccc34)C(=O)NC2=O)c2ccccc21 | 110 | 103 | 99.8 | 97.1 | 103 | 107 |
| O=S(=O)(CC1CS1)c1ccc(Oc2ccccc2)cc1 (centres undefined) | 102 | 97.6 | 98.2 | 104 | 95.5 | 99.7 |
| O=C(O)C(=O)c1cn(Cc2ccccc2)c2ccc(-c3ccc(OC(F)(F)F)cc3)cc12 [Tiplaxtinin (PAI-039)] | 99.5 | 93.1 | 100 | 98.5 | 102 | 99.3 |
| N[C@@H]1C[C@H]1c1ccccc1 [Tranylcypromine (2-PCPA) HCl] | 108 | 107 | 111 | 102 | 101 | 100 |
| CC(=O)OC(C)(C)/C=C/C(=O)[C@](C)(O)[C@H]1[C@H](O)C[C@@]2(C)[C@@H]3CC=C4[C@H](C[C@H](O)C(=O)C4(C)C)[C@]3(C)C(=O)C[C@]12C [Cucurbitacin B] | -2.74 | -3.79 | 0.167 | -2.48 | -0.672 | -0.512 |
| C/C(=C\c1csc(C)n1)[C@@H]1C[C@@H]2O[C@@H]2CCC[C@H](C)[C@H](O)[C@@H](C)C(=O)C(C)(C)[C@@H](O)CC(=O)O1 [Epothilone A] | 12.4 | 10 | 7.03 | 9.75 | 9.49 | 10.1 |
| Cn1c(CCCC(=O)O)nc2cc(N(CCCl)CCCl)ccc21 [Bendamustine HCl] | 111 | 108 | 102 | 102 | 99.3 | 90.2 |
| COc1ccc(C[C@H]2NC[C@H](O)[C@H]2OC(C)=O)cc1 [Anisomycin] | 55.2 | 25.4 | 69 | 29.3 | 66.9 | 20.5 |
